Several values for one entry are separate records, joined by “and”; a condition that tells them apart may be missing. Equal entries are not always repeated. Records with an inconclusive call do not appear. Activity calls are given as the source filed them. The calls were made as follows, unless noted: active = hit-call score of the fitted dose curve at least 0.9, where 1 is the maximum; inactive = score below 0.9.

The first test is described as follows: CCTE_Shafer_MEA_dev_AB: CCTE's Alamar Blue Assay for Cytotoxicity in the Neural Network Formation Assay, Shafer Lab (AID 2284083; active = hit-call score of the fitted dose curve at least 0.9, where 1 is the maximum;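 also: twelve days of exposure from plating with re-dosing on DIV 5 and 9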).
Details: not given
As for the experimental part: CCTE_Shafer_MEA_dev assay is conducted using Axion Biosystems 48 well microelectrode array (MEA) plates and Maestro recording system. Each well of the MEA plate contains a grid of 16 microelectrodes embedded in the culture surface. Electrically active cells, such as neurons, can be cultured over the electrodes, and electrical activity in these cells can be recorded extracellularly. The spontaneous firing of neurons is captured from each electrode on a microsecond timescale providing both temporally and spatially precise data. […] The CCTE_Shafer_MEA_dev assay uses primary cultures of rat cortical neurons. Recordings are made on days post-plating 5, 7, 9 and 12. As these cultures mature over time, neural networks develop functional activity and form cohesive networks in which electrical activity can be highly coordinated. CCTE_Shafer_MEA_dev_AB is 1 of 19 assay components of the CCTE_Shafer_MEA_dev assay. It measures the resazurin reduction using fluorescence.Data from the assay component CCTE_Shafer_MEA_dev_AB was analyzed into 1 assay endpoint. This assay endpoint, CCTE_Shafer_MEA_dev_AB, was analyzed in the positive analysis fitting direction relative to DMSO as the negative control and baseline of activity. Using a type of viability reporter, loss-of-signal activity can be used to understand cell viability.
On the day prior to culture, each well was coated thoroughly with 150 uL of 0.05% polyethyleneimine (PEI, Sigma Cat P3143) in 50 mM HEPES (Sigma Cat H7523) at a pH of 8. The plate was incubated at 37C for one hour. PEI was rinsed out with 500 uL of sterile water three times. Plates were stored at 4C until the day of culture. This culture was plated at a seeding density of 1.5 x 10^5 cells/well on a 48-well MEA plate, prepared as described above. Cells were administered via a 25 uL media/laminin ([…]; Sigma Cat L2020-1MG) drop directly onto the microelectrode array, as adding the cells with the laminin results in better attachment than pre-coating with laminin. After 2 hours, an additional 475 uL of cortical media was added and the cells returned to the incubator. Exposure starts at day 0 of plating and is continued over twelve days of network development until the experiment is terminated. Cells are fed with fresh medium on DIV 5 and 9, following the recordings on those days. The entire volume of media in the well is exchanged and any vehicle or compound treatment is renewed. Complete details are found in OP-NHEERL/ISTD/SBB/TJS/2015-03-r0 (available on request, email shafer.tim@epa.gov). Measurement of the electrical activity is non-invasive, and recordings can be made from the same plate over multiple different days of the culture. In cortical neurons, this allows for the measurement of extracellular action potentials over the period during which networks form in the MEA plate.
For `OCCC(F)(F)C(F)(F)C(F)(F)C(F)(F)C(F)(F)C(F)(F)C(F)(F)C(F)(F)F`, the molecule was classed as inactive.

As to `c1ccc2c(c1)ccc1ccccc12`, the molecule was called inactive.

Turning to `CC(O)CO` (centres undefined), the molecule was classed as inactive.

Regarding `c1ccc2cc3c(ccc4ccccc43)cc2c1`, the molecule was called inactive.

In the case of `CC1=C(/C=C/C(C)=C/C=C/C(C)=C/C(=O)O)C(C)(C)CCC1`, the result was inactive.

`c1ccc2c(c1)Cc1ccccc1-2`: the result was inactive.

The AC50 is the midpoint of the concentration-response curve, whichever way the signal moves. For `CC#C[C@]1(O)CC[C@H]2[C@@H]3CCC4=CC(=O)CCC4=C3[C@@H](c3ccc(N(C)C)cc3)C[C@@]21C`, the AC50 is 16.5 µM (active) and 25.4 µM (active).

The next test in a line: CCTE_Shafer_MEA_acute_LDH: CCTE's Lactate Dehydrogenase Assay for Cytotoxicity in the Neural Acute Assay, Shafer Lab (AID 2284086; active = hit-call score of the fitted dose curve at least 0.9, where 1 is the maximum;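 also: active means LDH release rises above DMSO vehicle level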).
Details: not given
In short, it runs like this: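 Medium from rat cortical neuron MEA cultures sampled right after the 40 min compound-exposure recording; released LDH measured by absorbance at 490 nm. Analyzed as signal gain relative to DMSO.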
For the molecule `OCCC(F)(F)C(F)(F)C(F)(F)C(F)(F)C(F)(F)C(F)(F)C(F)(F)C(F)(F)F`, the molecule was classed as inactive.

In the case of `CC[C@H](c1ccc(O)cc1)[C@@H](CC)c1ccc(O)cc1`, the outcome was inactive.

On to `Cc1cc(CCN2CCN(c3nsc4ccccc34)CC2)cc2c1NC(=O)CC2(C)C`, for which the call was inactive.

`OC1CCC(C2CCCCC2)CC1` (centres undefined): the result was inactive.

Consider `CCCCCCCCCCCCc1ccccc1S(=O)(=O)O`, for which the molecule was classed as inactive.

As to `CCCCCCCCCCCCN1CCCC1=O`, the outcome was inactive.

In the case of `CC(C)CCCCCCOC(=O)CCCCC(=O)OCCCCCCC(C)C`, the molecule was classed as inactive.

Take `CN1CCN(c2ccccc2/C=C2\SCCN(c3ccc(Cl)c(Cl)c3)C2=O)CC1`: the outcome was inactive.

Turning to `CCCOc1sc(C(=O)N2CCC(c3cc(CN)ccc3F)CC2)c(C)c1Br`, the molecule was classed as inactive.

`CC(=O)NC1(c2cccc(F)c2)CCN(CC[C@@]2(c3ccc(Cl)c(Cl)c3)CN(c3ccccc3)C(=O)CO2)CC1`: the outcome was inactive.

Take `O=C(O)c1ccccc1C(c1ccc(O)cc1)c1ccc(O)cc1`: the molecule was called inactive.

On to `CC#C[C@]1(O)CC[C@H]2[C@@H]3CCC4=CC(=O)CCC4=C3[C@@H](c3ccc(N(C)C)cc3)C[C@@]21C`, for which the call was inactive.

For the molecule `NC(=O)N(O)[C@@H]1C=C[C@H](Oc2cccc(Oc3ccc(F)cc3)c2)C1`, the outcome was inactive.

Take `CCC(=C(c1ccc(O)cc1)c1ccc(OCCN(C)C)cc1)c1ccccc1`: the call was inactive.

A further test can be described thus: CCTE_Shafer_MEA_dev_mutual_information_norm: CCTE's Neural Network Formation Assay for Mutual Information Normalization, Shafer Lab (AID 2284091).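 As to AC50: mutual information between electrodes summarised as area under curve across four recording days; potency is for a decrease in mutual information relative to DMSO.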
Details: not given
The method, boiled down:
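Rat cortical cultures, 48-well MEA, continuous exposure DIV 0–12 with full media/compound change DIV 5 and 9. Readout: inter-electrode mutual information, AxIS adaptive spike detection; AUC across DIV 5/7/9/12 recordings; DMSO baseline, negative fitting direction.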
In the case of `OCCC(F)(F)C(F)(F)C(F)(F)C(F)(F)C(F)(F)C(F)(F)C(F)(F)C(F)(F)F`, the outcome was inactive.

Take `c1ccc2c(c1)ccc1ccccc12`: the call was inactive.

In the case of `CC(O)CO` (centres undefined), the molecule was classed as inactive.

Regarding `C=C(C)C(=O)OCCC(F)(F)C(F)(F)C(F)(F)C(F)(F)C(F)(F)C(F)(F)F`, the molecule was called inactive.

Turning to `CN1CCC[C@H]1c1cccnc1`, the result was inactive.

Consider `c1ccc2cc3c(ccc4ccccc43)cc2c1`, for which the outcome was inactive.

`CC1=C(/C=C/C(C)=C/C=C/C(C)=C/C(=O)O)C(C)(C)CCC1`: the AC50 is 7.47 µM (active).

As for `c1ccc2c(c1)Cc1ccccc1-2`, the call was inactive.

As to `OCCC(F)(F)C(F)(F)C(F)(F)C(F)(F)C(F)(F)C(F)(F)F`, the molecule was classed as inactive.

As for `CC#C[C@]1(O)CC[C@H]2[C@@H]3CCC4=CC(=O)CCC4=C3[C@@H](c3ccc(N(C)C)cc3)C[C@@]21C`, the AC50 was 1.07 µM (active) and 11.7 µM (active).

The nature of the next test: UKN2_HCS_IMR90_neural_migration: University of Konstanz (UKN) Leist Lab Neural Crest Cell Migration Assay in human induced IMR90 Pluripotent Stem Cells (UKN2) (AID 2284204). Particulars: actives raise or lower the signal. The method, boiled down: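 iPSC-derived IMR90 neural crest cells on PLO/laminin/fibronectin were seeded around silicone stoppers; after stopper removal, migration in N2-S medium with EGF and FGF ran 24 h before 24 h chemical exposure. Calcein-AM/Hoechst high-content imaging; bidirectional fit versus DMSO.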
For the molecule `CN1CCC[C@H]1c1cccnc1`, the result was inactive.

Turning to `CC1=C(/C=C/C(C)=C/C=C/C(C)=C/C(=O)O)C(C)(C)CCC1`, the half-maximal activity concentration (AC50) is 5.77 µM (active).

As for `CC#C[C@]1(O)CC[C@H]2[C@@H]3CCC4=CC(=O)CCC4=C3[C@@H](c3ccc(N(C)C)cc3)C[C@@]21C`, the concentration at half-maximal activity (AC50) was 9.67 µM (active) and 5.64 µM (active).

The next test can be described thus: UKN4_HCS_LUHMES_neurite_outgrowth: University of Konstanz (UKN) Leist Lab Neurite Outgrowth Assay in human LUHMES cells (UKN4) (AID 2284206). Particulars: actives raise or lower the signal. In short, it runs like this: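 Human LUHMES neuronal precursors, differentiated 2 days then replated without cAMP and GDNF, exposed to compounds for 24 h. Neurite area imaged by high-content microscopy after calcein-AM live staining; Hoechst H-33342 for viability; bidirectional fit versus DMSO.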
For the molecule `CN1CCC[C@H]1c1cccnc1`, the molecule was called inactive.

Regarding `CC1=C(/C=C/C(C)=C/C=C/C(C)=C/C(=O)O)C(C)(C)CCC1`, the AC50 was 29.8 µM (active).

In the case of `CC#C[C@]1(O)CC[C@H]2[C@@H]3CCC4=CC(=O)CCC4=C3[C@@H](c3ccc(N(C)C)cc3)C[C@@]21C`, the AC50 is 10 µM (active).

Another test in a line: IUF_NPC1b_proliferation_BrdU_72hr: Leibniz Research Institute for Environmental Medicine (IUF) 72-hour Neural Progenitor Cell Bromodeoxyuridine (BrdU) Proliferation Assay (NPC1b) (AID 2284207).
Details: not given
In short, it runs like this:
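hNPC spheres (primary, GW 16-19 fetal cortex), single sphere/well, EGF+FGF medium; 72 h compound, no renewal; BrdU pulse last 16 h; luminescent ELISA; activity vs DMSO baseline; growth-factor withdrawal as positive control.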
Take `CN1CCC[C@H]1c1cccnc1`: the molecule was called inactive.

With `CC1=C(/C=C/C(C)=C/C=C/C(C)=C/C(=O)O)C(C)(C)CCC1`, the half-maximal activity concentration (AC50) is 1.67 µM (active).

For the molecule `CC#C[C@]1(O)CC[C@H]2[C@@H]3CCC4=CC(=O)CCC4=C3[C@@H](c3ccc(N(C)C)cc3)C[C@@]21C`, the AC50 was 5 µM (active).

The nature of the next test: IUF_NPC1a_proliferation_area_72hr: Leibniz Research Institute for Environmental Medicine (IUF) 72-hour Neural Progenitor Cell Proliferation Area Assay (NPC1a) (AID 2284208).
Details: not given
In short, it runs like this: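 Proliferation read as increase in sphere area by phase-contrast imaging over 72 h continuous compound exposure (no renewal) of hNPC spheres grown with EGF/FGF at 37C, 5% CO2. Growth-factor withdrawal served as positive control; DMSO as baseline.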
As to `CN1CCC[C@H]1c1cccnc1`, the outcome was inactive.

For `CC1=C(/C=C/C(C)=C/C=C/C(C)=C/C(=O)O)C(C)(C)CCC1`, the AC50 was 4.35 µM (active).

On to `CC#C[C@]1(O)CC[C@H]2[C@@H]3CCC4=CC(=O)CCC4=C3[C@@H](c3ccc(N(C)C)cc3)C[C@@]21C`, for which the molecule was called inactive.

Another test can be described thus: IUF_NPC1_viability_72hr: Viability Assessment at 72 hours in the Leibniz Research Institute for Environmental Medicine (IUF) Neural Progenitor Cell Proliferation Assay (NPC1) (AID 2284209).
Details: not given
The method, boiled down:
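Single spheres (0.25-0.35 mm) of human fetal cortex-derived neural progenitor cells were grown in proliferation medium with EGF and FGF at 37C and 5% CO2. They were exposed for 72 h without renewal, and viability was read by alamar blue resorufin fluorescence.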
As to `CN1CCC[C@H]1c1cccnc1`, the molecule was classed as inactive.

Regarding `CC1=C(/C=C/C(C)=C/C=C/C(C)=C/C(=O)O)C(C)(C)CCC1`, the molecule was called inactive.

For `CC#C[C@]1(O)CC[C@H]2[C@@H]3CCC4=CC(=O)CCC4=C3[C@@H](c3ccc(N(C)C)cc3)C[C@@]21C`, the outcome was inactive.

The next test can be described thus: CCTE_Mundy_HCI_Cortical_Synap_Neur_Matur_NeuriteSpotCountPerNeuriteLength: CCTE's Synaptogenesis and Neurite Maturation Assay in rat cortical cells for Neurite Spot Count per Neurite Length, Mundy Lab (AID 2284210).
Details: not given
The method, boiled down:
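Rat primary cortical cultures, glia arrested with AraC at DIV 5, were dosed with media change at DIV 7 and fixed at DIV 12. Synaptophysin puncta per MAP2-labelled neurite length were quantified by high-content imaging versus DMSO.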
On to `CN1CCC[C@H]1c1cccnc1`, for which the result was inactive.

As to `CC1=C(/C=C/C(C)=C/C=C/C(C)=C/C(=O)O)C(C)(C)CCC1`, the call was inactive.

`CC#C[C@]1(O)CC[C@H]2[C@@H]3CCC4=CC(=O)CCC4=C3[C@@H](c3ccc(N(C)C)cc3)C[C@@]21C`: the AC50 is 25.7 µM (active).

(Values after PubChem BioAssay (EPA / NIEHS).)
